From PubChem
This excerpt belongs to a sample that is enriched for hits.
PKM2 inhibitor: blocks activity of human pyruvate kinase M2. P14618. purified PKM2, ATP generation, Kinase-Glo luminescence. Potency, µM (highest dose often 57.5 µM), for inactives: at the highest dose activity change, negative = inhibition, usual class: inhibitors. actives 0.058% (n = 260,000); active = well fitted inhibition curve with a large enough effect; note: nearly all actives have a fitted effect of over 60% in size
Target sequence (P14618 whole entry, looked up): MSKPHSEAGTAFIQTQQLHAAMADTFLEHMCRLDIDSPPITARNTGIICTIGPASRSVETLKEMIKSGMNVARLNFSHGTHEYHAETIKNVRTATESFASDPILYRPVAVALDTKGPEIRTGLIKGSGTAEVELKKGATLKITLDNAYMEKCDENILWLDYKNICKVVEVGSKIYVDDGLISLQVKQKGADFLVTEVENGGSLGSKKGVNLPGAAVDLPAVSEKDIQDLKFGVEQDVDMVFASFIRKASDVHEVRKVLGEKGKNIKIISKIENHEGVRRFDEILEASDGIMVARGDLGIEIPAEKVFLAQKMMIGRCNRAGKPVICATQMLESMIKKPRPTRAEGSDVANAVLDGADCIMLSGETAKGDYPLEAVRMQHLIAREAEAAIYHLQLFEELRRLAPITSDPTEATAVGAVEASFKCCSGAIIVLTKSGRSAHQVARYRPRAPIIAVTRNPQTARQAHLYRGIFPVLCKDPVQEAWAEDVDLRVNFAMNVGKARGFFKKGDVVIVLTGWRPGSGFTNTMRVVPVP
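Enzyme run at intermediate activity with final 0.1 mM ADP, 0.5 mM PEP (50 mM imidazole pH7.2, 50 mM KCl, 7 mM MgCl2), incubated 1 h at r.t. ATP formed read by Kinase-Glo luminescence, normalized to no-enzyme (full inhibition) and uninhibited wells.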
The depositor's hits bear a star. Potency is the fitted concentration of half-maximal effect.

SMILES | PKM2 inhibitor
COc1ccc(-c2nc3oc4cc(OC)ccc4c(=O)c3c(=O)n2Cc2ccco2)cc1 | 33%
COc1ccc(-c2ccc(=O)n(CC(=O)Nc3cccc(O)c3)n2)cc1OC | 53%
CSc1nc(N)nc(SCCS(=O)(=O)c2ccc(Cl)cc2)c1C#N | 57%
COc1ccc(/C=N/Nc2nccnc2Cl)cc1 | 13µM*
COc1cccc(-c2nc(-c3ccccn3)no2)c1 | 14µM*
Cc1cccc(C)c1NC(=S)N/N=C/c1ccccc1C(=O)O | -4%
c1cc2c(cc1C1=NNC(=NC3CC3)SC1)OCCO2 | 14µM*
Cc1c(Cl)cccc1NC(=O)CSCc1cc(=O)[nH][nH]1 | 37%
CCNc1nc(NC(C)C)nc(Oc2ccc(/C=N/O)cc2)n1 | 42%
O=C(O)c1ncn(Cc2ccccc2)c1C(=O)O | 68%
COc1cccc(/C=N/Nc2ncnc3c2[nH]c2ccc(C)cc23)c1OC | 57%
COc1cccc(NC(=O)CSc2ccc(-c3sc(C)nc3C)nn2)c1 | 36%
CCOC(=O)C1=C(O)c2ccccc2C(=O)/C1=C\c1ccc(C)cc1 | 39%
COc1ccccc1-c1nc(-c2ccccn2)no1 | 7.9µM*
O=c1c2ccccc2nc(-c2ccco2)n1/N=C/c1ccccc1O | 47%
O=C(c1ccc2nc(Cc3ccccc3F)oc2c1)N1CCCC1 | 41%
COc1cccc(/C=N/NC(=O)c2cc3c(OC)cccc3[nH]2)c1O | 17%
Cc1ccc(-n2nnc(-c3nccn3C)n2)cc1 | 16µM*
C=C(C)C(=O)N1CC2(CC(c3cccc(NC(=O)/C=C\C=C/C)c3)=NO2)C[C@H]1C(N)=O (stereo partly drawn) | 39%
Cc1ccc(C2CC(c3cccc(C)c3)n3ncnc3N2)cc1 (stereo not drawn) | 76%
Cc1ccc(NC(=O)Cn2c(CCC(=O)O)ccc2-c2cccs2)cc1Cl | 47%
O=C(O)C1C2C=CC(O2)C1C(=O)Nc1ccc(S(=O)(=O)N2CCc3ccccc32)cc1 (stereo not drawn) | 53%
Cc1ccc(NC(=O)CSCc2nc3c(nnn3Cc3ccc(F)cc3)c(=O)[nH]2)c(C)c1 | 37%
COc1cc(C(C[N+](=O)[O-])c2c(C)cc3ccccn23)ccc1O (stereo not drawn) | 31%
O=C(NCCOC(=O)c1ccc(C(=O)OCCNC(=O)c2cccnc2)s1)c1cccnc1 | 76%
SMILES | PKM2 inhibitor
Cc1nn(-c2nc3ccccc3[nH]2)c(=O)c2ccccc12 | 16µM*
COCCCNC(=S)N/N=C/c1ccc(O)cc1 | 32%
NC(=O)Nn1c(CCC(=O)O)ccc1-c1ccc(F)cc1 | 34%
C=CCSc1nnc2c(n1)[nH]c1c(C)cccc12 | 10%
COc1ccc(-n2cnnc2SCC(=O)c2ccc(S(=O)(=O)N3CCOCC3)cc2)cc1 | 46%
Cc1ccc(-c2nn(-c3ccccc3)cc2CN(Cc2ccccc2)C(=O)c2ccco2)o1 | 61%
COc1ccc(NC(=O)c2ccc(NC(=O)CSc3nccc(=O)[nH]3)cc2)cc1 | 32%
Cc1cc(Br)ccc1SCC(=O)OCC(=O)N1CCN(C(=O)c2ccco2)CC1 | 119%
CCCCOC(=O)Nc1ccc(S(=O)(=O)Nc2nccs2)cc1 | 30%
COc1ccc(-c2cc3c(nn2)-c2ccccc2C3=O)cc1 | 16µM*
Clc1ccc(C2=NNC(=NCc3ccc4c(c3)OCO4)SC2)cc1 | 59%
CC(C)(C)C(=O)Nc1ccc(Oc2ccc3c(c2)C(=O)N(c2ccc(O)cc2)C3=O)cc1 | 48%
O=C(O)CCC(=O)N(Cc1cccnc1)Cc1cccc(F)c1 | -16%
COC(C(=O)NCc1ccc(C)cc1)c1ccccc1 (stereo not drawn) | 75%
C/C(=N/NC(=O)c1cccs1)c1c(C)[nH]n(-c2nc3ccccc3s2)c1=O | 14µM*
N/C(=N/OC(=O)c1ccccc1F)c1nonc1N | 16µM*
O=C(COC(=O)c1ccc(NS(=O)(=O)c2ccc3c(c2)OCCO3)cc1)NC1CC1 | 43%
c1ccc(-c2noc(-c3ccc4c(c3)OCO4)n2)nc1 | 8.9µM*
COc1ccc(N=Nc2n(C)c3ccccc3[n+]2C)cc1 | 13µM*
O=C1CC(c2ccco2)CC2=C1C=Nc1ccccc1N2 (stereo not drawn) | 40%
O=C(Nn1cnnc1)C(c1ccccc1)c1ccccc1 | 120%
COc1ccc(-c2cc3nc(C)n(N)c(=O)c3s2)cc1 | 4µM*
CC[C@@H](C)[C@H](NC(=O)OC(C)(C)C)c1nnc(S(=O)(=O)Cc2cc(C)ccc2C)o1 | 68%
Cc1ccc(S(=O)(=O)N2CCN(C(=O)CSc3nnc(-c4ccco4)o3)CC2)cc1 | 39%
COc1ccc(OC)c(-n2c(Cn3c(-c4ccccn4)nc4ccccc43)n[nH]c2=S)c1 | 31%
SMILES | PKM2 inhibitor
CCCCNS(=O)(=O)c1ccc2nc(SCC(=O)c3ccccc3OC)[nH]c2c1 | 32%
CCn1c(=O)c(=O)n(CC)c2cc(S(=O)(=O)Nc3cccc(OC)c3)ccc21 | 49%
C(=C\c1nc2ccccc2[nH]1)/c1ccccc1 | 14µM*
CC(=O)Nc1ccc(C(=O)OCc2ccccc2Br)cc1 | 1%
COc1ccc(NC(=O)Nc2ccccc2C(N)=O)cc1 | 25µM*
COc1cccc(NC(=O)CSc2ccccn2)c1 | 49%
CCn1c(N)c(C(=O)NCc2ccco2)sc1=S | 108%
Cc1cc(NC(=O)C2CCCCC2)ncc1NC(=O)c1ccccn1 | 52%
Cc1cc(C(=O)N2CCN(c3ncccn3)CC2)c(C)o1 | 32%
COc1ccccc1COC(=O)N/C=C/c1ccco1 | 68%
Cc1cccc(/C(N)=N/OC(=O)c2ccc3c(c2)OCO3)c1 | 11µM*
Cc1ccc(-c2csc(NC(=O)c3cccc(N4C(=O)CCC4=O)c3)n2)o1 | 43%
CC(=O)N1CCN(c2ccc(NC(=O)c3cccc(C)c3)cc2)CC1 | 34%
Cc1ccc(N2C(=O)c3ccccc3C2O)nc1 (stereo not drawn) | 11µM*
S=C(Nc1ccccc1)N1CCN(C(=S)c2ccccc2)CC1 | 36%
COc1ccc(CO/N=C/c2c(C)[nH]c(=O)[nH]c2=O)cc1 | 67%
CCCCn1c(-c2ccc(Cl)cc2)nc2c(=O)n(C)c(=O)[nH]c21 | 31%
c1ccc2c(SCc3cn4ccccc4n3)nncc2c1 | 81%
N#CCc1ccc(NS(=O)(=O)c2cccs2)cc1 | 90%
O=C(CCN1C(=O)c2ccc([N+](=O)[O-])cc2C1=O)Nc1cccc(O)c1 | 30%
CCC1Oc2ccc(C)cc2N(CC(=O)N(Cc2ccc(C)o2)C2CCCC2)C1=O (stereo not drawn) | 53%
CCOc1ccc2nc(SCC(=O)Nc3cc(C)on3)c(C)cc2c1 | 53%
O=C(Nc1ccccc1C(=O)N/N=C/c1ccncc1)c1ccccc1 | 14µM*
Cc1cc2c(NC(=O)Nc3ccc(C(C)(C)C)cc3)cccc2nn1 | 1%
Cc1ccc(NC(=O)c2cc(N3C(=O)C=CC3=O)ccc2Cl)cc1C | 85%
SMILES | PKM2 inhibitor
c1ccc(-c2noc(-c3ccncc3)n2)nc1 | 14µM*
CCc1ccc(/C=C2\CN(CC)Cc3c2nc2ccccc2c3C(=O)O)cc1 | 67%
COc1ccc(CN=C2NN=C(c3ccccc3)CS2)cc1 | 46%
O=C(CSc1ccccc1)Nc1ccc(N2CCN(c3ccccc3)CC2)c(F)c1 | -16%
O=C(Nc1ccc2oc(-c3ccccc3F)nc2c1)c1ccc2c(c1)OCCO2 | 5%
O=c1c2cc(Br)ccc2[nH]c(=S)n1Cc1cccnc1 | 56%
CCC1Cc2c(nc(N)c3c(N)nc(N4CCCCC4)c(C#N)c23)O1 (stereo not drawn) | 43%
Cc1ccc(S(=O)(=O)c2cc3ccccc3oc2=Nc2ccc3c(c2)OCO3)cc1 | 45%
Cc1ccc(S(=O)(=O)N2CCN(C(=O)CSc3ccc(Cl)cc3)CC2)cc1 | 78%
Cn1c(=O)oc2cc(S(=O)(=O)NCCc3ccccc3)ccc21 | 35%
